Assay in all cases: qHTS profiling for inhibitors of Plasmodium falciparum proliferation (AID 504749); also: nearly all actives have a fitted effect of over 60% in size
Common to all, as to conditions: P. falciparum in erythrocytes, SYBR Green DNA, 72 h; series mostly up to 28.7 µM
In general terms: qHTS replaces the single test concentration by a dilution series.

One assay relates to CP238. Summed up:
(§1)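 Infected RBCs, 0.3% parasitemia/2.5% Hct final; cpd 72 h, 37 C, 5% CO2; lysis buffer with saponin/triton/SYBR Green I, o/n RT dark; FI 485/535; norm. to artemisinin (0.29 uM) and DMSO.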

For a further assay, the system named is CP250. In a few lines:
as §1

In the next assay the test system is CP252. In a few lines: as §1
Another assay relates to CP256. In a few lines:
as §1

For a further assay, the system named is CP260. In a few lines:
as §1

Another assay has as its system CP262. In a few lines:
as §1

A further assay has as its system CP265. In a few lines:
as §1

In the next assay the test system is CP268. Summed up: as §1
Another assay concerns CP269. In a few lines: as §1
In a further assay the test system is CP286. In a few lines: as §1
A further assay deals with CP291. Summed up: as §1
The test system of another assay is CP297. Summed up: as §1
The test system of another assay is CP305. In a few lines: as §1
For another assay, the system named is CP315. Summed up: as §1
In another assay the test system is CP325. In a few lines:
as §1

The next assay deals with CP329. In a few lines:
as §1

In the next assay the test system is CP335. Summed up:
as §1

The next assay has as its system DFO2036. In a few lines:
as §1

A further assay has as its system CP247. Summed up:
as §1

In a further assay the test system is CP266. In a few lines:
as §1

SMILES strings stand for the structures. Inconclusive results are not listed. Active and inactive are the calls of the source. Calls follow the shape of the dose curve; as a rule, active = well fitted inhibition curve with a large enough effect; inconclusive = small, poorly fitted or top-dose-only effect; inactive = flat fitted curve, though single readings scatter.

Our source for the Potency and outcome values is PubChem BioAssay (NCATS).
Potency is read from the fitted curve at half-maximal effect.

On to `CCC1(CC)C(=O)C=CNC1=O`, for which the Potency entry in the assay with CP238, with CP250, in the assay with CP252, in the assay on CP256, in the assay on CP260 and in the assay on CP262 was “inactive” throughout. In addition, the Potency entry with CP265, in the assay with CP268, in the assay on CP269, with CP286, in the assay with CP291 and with CP297 was “inactive” each time. Further, the Potency entry with CP305, in the assay with CP315, in the assay with CP325, in the assay on CP329, in the assay with CP335 and with DFO2036 was “inactive” in each case.

Turning to `CN1C[C@H](C(=O)N[C@]2(C)O[C@@]3(O)[C@@H]4CCCN4C(=O)[C@H](Cc4ccccc4)N3C2=O)C=C2c3cccc4[nH]cc(c34)C[C@H]21`, the Potency is 1.41 µM (active) in the assay on CP238; 3.55 µM (active) in the assay with CP247; 3.16 µM (active) in the assay with CP250; 1 µM (active) with CP252; 4.47 µM (active) with CP256; 0.282 µM (active) with CP260. Moreover, the Potency with CP262 is 9.53 µM (active); in the assay with CP265, 0.631 µM (active); with CP268, 6.75 µM (active); with CP269 it was 4.26 µM (active); in the assay with CP286, 0.891 µM (active); in the assay on CP291 it was 9.53 µM (active). In addition, the Potency is 3.38 µM (active) in the assay with CP297; 6.75 µM (active) in the assay on CP305; 12 µM (active) with CP315; 6.75 µM (active) in the assay with CP325; 15.1 µM (active) in the assay on CP329; 0.675 µM (active) in the assay with CP335. In addition, the Potency in the assay with DFO2036 was 1.26 µM (active).

Regarding `COP(=S)(OC)SCN1C(=O)c2ccccc2C1=O`, the Potency result in the assay on CP238, with CP250, with CP252, in the assay with CP256, in the assay with CP260 and with CP262 was “inactive” throughout. Besides, the Potency result with CP265, in the assay on CP268, in the assay on CP269, with CP286, with CP291 and with CP297 was “inactive” each time. For the same compound, the Potency result in the assay on CP305, with CP315, in the assay with CP325, with CP329, in the assay with CP335 and with DFO2036 was “inactive” each time.

For the compound `O=C1c2ccccc2C(=O)c2ccccc21`, the Potency entry in the assay with CP238, with CP247, with CP250, in the assay on CP252, in the assay on CP256 and in the assay on CP262 was “inactive” each time. Besides, the Potency entry with CP268, in the assay with CP286, in the assay with CP291, with CP297, with CP315 and in the assay on CP325 was “inactive” throughout. Besides, the Potency entry with CP329 and in the assay on DFO2036 was “inactive” throughout. Moreover, the Potency with CP265 is 10 µM (active). In the assay with CP266, the result was inactive.

As for `O=P1(N(CCCl)CCCl)NCCCO1` (configuration not stated), the Potency entry with CP238, in the assay with CP247, in the assay on CP250, with CP252, in the assay with CP260 and in the assay on CP262 was “inactive” in each case. Besides, the Potency entry in the assay with CP265, in the assay with CP268, in the assay with CP269, in the assay on CP286, in the assay on CP291 and with CP297 was “inactive” in each case. The Potency entry with CP305, in the assay with CP315, with CP325, in the assay on CP329, in the assay on CP335 and with DFO2036 was “inactive” throughout. Further, the outcome in the assay with CP266 was inactive.

`NC(=O)c1cc([N+](=O)[O-])cc([N+](=O)[O-])c1`: the Potency result in the assay with CP238, with CP256, with CP268, in the assay on CP286, with CP291 and with CP297 was “inactive” each time. For the same compound, the Potency result in the assay with CP305 and with CP315 was “inactive” throughout. The outcome in the assay on CP266 was inactive.

As to `CC(C)c1cccc(C(C)C)c1O`, the Potency result in the assay on CP238, in the assay on CP247, in the assay with CP250, in the assay with CP252, in the assay on CP256 and with CP260 was “inactive” in each case. The Potency entry in the assay with CP262, in the assay on CP265, in the assay on CP286, with CP305, in the assay with CP315 and with CP325 was “inactive” in each case. The Potency entry in the assay with CP335 and with DFO2036 was “inactive” throughout. Also, the result with CP266 was inactive.

Consider `CCCCCCCCCC(=O)O[C@H]1CC[C@H]2[C@@H]3CCC4=CC(=O)CC[C@@H]4[C@H]3CC[C@]12C`, for which the Potency result in the assay with CP238, in the assay on CP247, in the assay with CP250, in the assay with CP252, in the assay on CP256 and in the assay on CP262 was “inactive” in each case. The Potency result in the assay with CP265, with CP268, with CP269, with CP291, in the assay on CP297 and in the assay on CP305 was “inactive” throughout. For the same compound, the Potency result with CP315, with CP325, in the assay with CP329, with CP335 and with DFO2036 was “inactive” in each case. In addition, the compound was classed as inactive with CP266.

For the compound `COC(=O)C(c1ccccc1)C1CCCCN1` (configuration not stated), the Potency entry in the assay on CP238, in the assay on CP247, in the assay on CP250, with CP252, in the assay on CP256 and with CP260 was “inactive” each time. The Potency entry in the assay on CP265, in the assay with CP268, in the assay on CP269, in the assay with CP286, with CP297 and in the assay with CP305 was “inactive” throughout. The Potency entry in the assay on CP315, with CP325, with CP329, in the assay with CP335 and in the assay on DFO2036 was “inactive” in each case. The compound was called inactive in the assay with CP266.

Turning to `CCOP(=S)(OCC)Oc1ccc2c(C)c(Cl)c(=O)oc2c1`, the Potency result in the assay with CP247, in the assay on CP262 and with CP315 was “inactive” throughout. Moreover, in the assay with CP286, the Potency is 10 µM (active).

Regarding `C=CCN1C[C@H](C)N([C@H](c2ccc(C(=O)N(CC)CC)cc2)c2cccc(OC)c2)C[C@H]1C`, the Potency result in the assay on CP238, in the assay with CP268, in the assay with CP269, in the assay with CP291, in the assay with CP305 and with CP315 was “inactive” each time. The Potency entry in the assay on CP325 and in the assay with CP329 was “inactive” each time. The compound was called inactive in the assay on CP266.

With `NNc1ccccc1`, the Potency result in the assay with CP238, with CP247, in the assay on CP250, with CP252, in the assay with CP256 and in the assay on CP260 was “inactive” in each case. Also, the Potency entry in the assay with CP262, in the assay with CP265, with CP268, with CP269, in the assay on CP286 and in the assay with CP297 was “inactive” each time. The Potency entry in the assay on CP305, in the assay on CP325, in the assay on CP329, with CP335 and in the assay with DFO2036 was “inactive” each time. The outcome in the assay with CP266 was inactive.

Turning to `O=C(Nc1ccc(Br)cc1)c1cc(Br)cc(Br)c1O`, the Potency entry with CP238, in the assay with CP247, in the assay with CP250, in the assay with CP252, in the assay on CP256 and in the assay on CP260 was “inactive” each time. Also, the Potency entry in the assay on CP265, with CP268, with CP269, in the assay with CP286, in the assay on CP291 and in the assay with CP297 was “inactive” in each case. The Potency entry in the assay with CP305, with CP315, in the assay on CP325, with CP329, in the assay on CP335 and in the assay with DFO2036 was “inactive” each time. Besides, the result in the assay with CP266 was inactive.

For the compound `CN1CCC(O)(c2ccc(F)cc2)C(C(=O)c2ccc(F)cc2)C1` (configuration not stated), the Potency result with CP238, in the assay on CP247, in the assay on CP250, in the assay on CP252, in the assay on CP256 and in the assay on CP262 was “inactive” each time. In addition, the Potency result with CP265, in the assay on CP268, in the assay on CP269, in the assay on CP286, in the assay with CP291 and with CP297 was “inactive” throughout. In addition, the Potency entry with CP305, in the assay with CP315, with CP325, in the assay on CP329, with CP335 and in the assay on DFO2036 was “inactive” in each case. In addition, the call in the assay on CP266 was inactive.

Consider `COc1ccc2c(c1)C13CCCC[C@@H]1C(C2)N(C)CC3` (some centres not stated), for which the Potency entry in the assay on CP238, with CP247, in the assay on CP250, with CP252, in the assay with CP262 and in the assay with CP286 was “inactive” in each case. Besides, the Potency result with CP297, in the assay on CP305, in the assay with CP315, with CP325, in the assay with CP329 and in the assay on DFO2036 was “inactive” in each case. The Potency with CP260 was 11.2 µM (active). For the same compound, the call in the assay on CP266 was inactive.

Consider `CN1C(=O)C(O)N=C(c2ccccc2)c2cc(Cl)ccc21` (configuration not stated), for which the Potency entry in the assay with CP238, in the assay with CP247, with CP250, in the assay with CP252, in the assay on CP256 and in the assay with CP260 was “inactive” each time. Further, the Potency result in the assay on CP262, in the assay with CP265, with CP268, in the assay with CP269, in the assay with CP286 and in the assay with CP291 was “inactive” in each case. For the same compound, the Potency entry in the assay on CP297, with CP305, with CP315, in the assay on CP325, with CP329 and with CP335 was “inactive” in each case. Besides, in the assay with DFO2036, the Potency result is “inactive”.

With `O=C1Nc2ccc(Cl)cc2C(c2ccccc2Cl)=NC1O` (configuration not stated), the Potency result with CP238, in the assay on CP247, with CP250, in the assay on CP252, in the assay on CP256 and with CP260 was “inactive” each time. The Potency result with CP265, in the assay with CP268, in the assay on CP269, in the assay with CP286, in the assay on CP291 and in the assay with CP297 was “inactive” each time. The Potency result in the assay on CP305, with CP315, with CP325, with CP329, in the assay on CP335 and in the assay with DFO2036 was “inactive” each time. Further, the result in the assay with CP266 was inactive.

In the case of `COc1ccc2c(c1OC)C(=O)O[C@H]2[C@@H]1c2cc3c(cc2CCN1C)OCO3`, the Potency result in the assay on CP262, in the assay on CP268, in the assay with CP269, in the assay with CP291, in the assay with CP297 and with CP305 was “inactive” in each case. In addition, the Potency entry in the assay on CP315, in the assay with CP325, in the assay on CP329 and in the assay with CP335 was “inactive” throughout. For the same compound, in the assay with CP266, the result was inactive.
